# Screening results deposited in PubChem by National Center for Advancing Translational Sciences (NCATS).
# Luc counter: Kinase-Glo luciferase inhibition (counter-screen) | Q27757 | Kinase-Glo luciferase, ATP luminescence, 8 min | Potency, µM (top dose mostly 38.3 µM), inactives show at the top dose activity change, negative = inhibition, hits mostly inhibitors | actives 0.28% (n = 200,000) | AID 1379; further: on the % scale 0 is the no-effect control and ±100 the full control effect; nearly all actives have a fitted effect of over 60% in size
#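 Compounds were added to a substrate mix at pH 7.2 (50 mM imidazole, 10 uM ATP, within the enzyme's linear range), followed by Kinase-Glo detection reagent; luminescence was measured after 8 minutes at ambient temperature.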
# NPC1 prom act: activators of NPC1 promoter. actives 2.4% (n = 320,000). AID 485313. Potency, µM (titrated, usually from 9.22 µM), inactives show at the top dose activation, usual class: activators. Huh7 NPC1 promoter luciferase reporter, 24 h; further: % of control where 0% means no effect; nearly all actives have a fitted effect of over 60% in size
#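 Luciferase expression driven by the NPC1 promoter was measured in stably transfected Huh7 cells after a 24 h compound incubation, using a luciferase reagent and a luminescence read.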
# Rab9 prom act: activators of Rab9 promoter; Potency, µM (series often up to 9.22 µM), for the others: at the top dose activation, negative = inhibition, most hits filed as activators; actives 2.8% (n = 320,000); Huh7 Rab9 promoter-luciferase reporter, luminescence, 24 h; further: % of control where 0% means no effect; nearly all actives have a fitted effect of over 60% in size
#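 Luminescence read-out: Huh7 cells stably expressing Rab9-luciferase, treated 24 h with compound at 37 °C, then lysed with luciferase reagent for 10 min at ambient before reading.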
# ELG1 genotoxic: induces genotoxicity in HEK293T cells with luciferase-tagged ELG1; actives 1.3% (n = 330,000); Potency, µM (doses to about 46 µM), for inactives: top-dose activity change, positive = activation, hits mostly activators; HEK293T ELG1-luciferase reporter, luminescence, 16 h; further: % of control where 0% means no effect; nearly all actives have a fitted effect of over 60% in size
#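 Luminescence read-out: rising ELG1-luciferase signal, reflecting elevated ELG1 protein under genetic stress, flags genotoxic compounds. Cells were treated for 16 hr at 37 °C before ONE-Glo detection.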
# SMN2 splice enh: enhancers of SMN2 splice variant expression | HEK293 SMN2-luciferase splicing reporter, luminescence, 30-36 h | Potency, µM (titrated, usually from 46.1 µM), without a hit: at the top dose activity change, positive = activation, most hits filed as activators | actives 2.8% (n = 210,000); further: % of control where 0% means no effect; nearly all actives have a fitted effect of over 55% in size
#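 HEK293 cells carry an SMN2 minigene-luciferase reporter in which exon 7 inclusion puts luciferase in frame. Cells were seeded at 2000 cells/well, attached for 10-12 hours, then exposed to compounds for 30-36 hours at 37C before ONE-Glo luminescence.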
# FLuc counter: inhibits or activates purified firefly luciferase, miR-21 counter-screen; P08659; purified FLuc, Km substrates, luminescence inhibition; Potency, µM (series often up to 57.5 µM), without a hit: top-dose activity change, negative = inhibition, hits mostly inhibitors; actives 6.9% (n = 360,000); AID 588342;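 further: plate controls were vehicle for no effect and reference inhibitor for full effect; nearly all actives have a fitted effect of over 55% in size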
# Target sequence (P08659 whole entry, looked up): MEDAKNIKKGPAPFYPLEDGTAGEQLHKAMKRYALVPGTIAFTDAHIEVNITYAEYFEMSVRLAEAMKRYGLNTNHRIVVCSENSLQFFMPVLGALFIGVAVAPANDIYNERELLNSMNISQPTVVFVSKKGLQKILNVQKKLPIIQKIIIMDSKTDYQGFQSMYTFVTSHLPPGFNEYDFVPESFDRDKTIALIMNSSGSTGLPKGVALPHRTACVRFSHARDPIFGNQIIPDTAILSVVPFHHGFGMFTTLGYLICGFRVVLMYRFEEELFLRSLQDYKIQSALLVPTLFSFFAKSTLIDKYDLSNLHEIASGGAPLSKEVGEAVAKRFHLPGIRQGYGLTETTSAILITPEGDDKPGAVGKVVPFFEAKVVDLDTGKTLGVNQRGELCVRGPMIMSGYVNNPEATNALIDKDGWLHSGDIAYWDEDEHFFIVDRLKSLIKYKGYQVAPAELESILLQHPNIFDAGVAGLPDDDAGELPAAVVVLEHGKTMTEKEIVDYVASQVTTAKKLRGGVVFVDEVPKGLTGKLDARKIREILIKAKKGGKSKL
#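 Purified P. pyralis luciferase, 10 nM final, with Km-level 10 uM D-luciferin and 10 uM ATP in 50 mM Tris acetate pH 7.5, 10 mM Mg acetate, 0.01% Tween-20, 0.05% BSA; 6-point qHTS titration about 60 µM downward; luminescence read.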
# Numbers without * were called inactive; ? = inconclusive; · = no result given; [ ] = dose if it differs, or a comment. Rows were chosen to be rich in hits. Some 7.5% of all compounds tested hit in one or more screens of this group. The call rests on the fitted dose curve; in most records, active means well fitted curve in the direction sought with a large enough effect; inconclusive means small, poorly fitted or top-dose-only effect, or another doubt; inactive means no such curve, though single readings can be large; an effect the other way counts as inactive or inconclusive. Potency means the concentration at half of the fitted maximal effect.
SMILES,Luc counter,NPC1 prom act,Rab9 prom act,ELG1 genotoxic,SMN2 splice enh,FLuc counter
O=C(c1ccncc1)N1CCC[C@@]2(CCN(Cc3cc(C(F)(F)F)cc(C(F)(F)F)c3)C2)C1,-2%,·,·,·,-9%,·
CCc1nn(CC(=O)NCCOC)c(=O)c2cc3cc(F)ccc3n12,·,·,·,·,-5%,-9%
Cc1nc(COC(=O)c2cc(O)c3ccccc3c2O)cs1,-3%,-2%,4%,0%,-1%,5.4µM*
CC1CC(C)(C)Nc2ccc(OC(=O)c3ccco3)cc21 (stereo not drawn),-3%,0%,?,19%,·,6.7µM*
CCCOc1ccc(C(=O)Nc2ccc(CN3CCOCC3)cc2)cc1,·,8%,-1%,1%,·,13µM*
O=C(N/N=C/c1cccc(O)c1)c1cc(-c2ccc3c(c2)OCO3)n[nH]1,-3%,-2%,1%,-2%,8%,5.4µM*
CCN1CCN(Cc2ccc(NC(=O)c3cc(NC(=O)c4cc(C)on4)cc(OC)c3)cc2C(F)(F)F)CC1,·,-5%,-1%,?,·,?
O=[N+]([O-])c1nn(-c2ccc3c(c2)OCCO3)n(O)c1=Nc1ccccc1,-1%,-18%,-38%,-4%,-109%,12µM*
COc1cccc(OCc2ccc(Cl)cc2)c1C#N,·,0.71µM*,0.56µM*,?,·,0.54µM*
COc1ccc(/C=C\c2onc(C)c2S(=O)(=O)N2CCC(C(=O)NCCC(C)C)CC2)cc1,3%,-3%,6.3µM*,0%,-10%,1%
Nc1nc(-c2cccs2)c(CC(=O)O)s1,-3%,-8%,-1%,-1%,1%,5%
N/C(=N\OC(=O)/C=C/c1ccccc1)c1cccnc1,-7%,0%,11%,?,2%,12µM*
CC(C)(C)c1ccc(-c2nc(C=O)c3ccccn23)cc1,0%,2%,4%,1%,-14%,15µM*
COC(=O)c1ccc(NC(=O)c2ccc(C)cc2)o1,1%,15%,24%,2%,4%,19µM*
COc1ccc(CCNC(=O)CCCn2c(=O)c3ccccc3n(Cc3c(C)cc(C)cc3C)c2=O)cc1OC,·,·,·,·,3%,1%
O=C(NCCNC(=O)c1ccc(-c2ccc(Cl)c(Cl)c2)o1)c1cnccn1,·,8%,2%,-4%,·,15µM*
O=C(CSc1nnc(-c2ccccc2)c(-c2ccccc2)n1)NCCc1ccccc1,·,·,·,·,·,-14%
CC(C)(C)C1CCc2c(sc(NC(=O)c3cc4ccccc4c(=O)o3)c2C(N)=O)C1 (stereo not drawn),·,·,·,·,0%,-10%
C/C(=N/NC(=O)c1cc(C)[nH]n1)c1ccco1,·,?,4µM*,?,·,21µM*
CN1CCC(=O)N([C@H](CC#N)c2ccccc2)CC1,·,2%,4%,3%,·,5%
C/C(=N\NC(=O)Cc1cccn1C)c1ccco1,·,-5%,-4%,3%,·,-12%
Cc1ccc(S(=O)(=O)CCC(=O)OCC(=O)NC(C)c2ccccc2)cc1 (stereo not drawn),·,-4%,-1%,-3%,·,1%
CCN(CC)C(=O)c1sc(NC(=O)c2cccs2)c(C#N)c1C,0%,-8%,-8%,-3%,·,-14%
CO/N=C(\C(=O)N[C@@H]1C(=O)N2C(C(=O)[O-])=C(C[N+]3(C)CCCC3)CS[C@@H]12)c1csc(N)n1,0%[17.1 µM],·,·,·,-7%[20.6 µM],·
Cc1ccc2[nH]c(O)c(N=NC(=O)c3ccc(NS(=O)(=O)c4cccs4)cc3)c2c1,·,2%,0%,-4%,·,5.4µM*
SMILES,Luc counter,NPC1 prom act,Rab9 prom act,ELG1 genotoxic,SMN2 splice enh,FLuc counter
Nc1nnc(COc2ccc(Br)cc2Br)s1,12%,?,?,?,?,8.5µM*
COc1ccc(CCNC(=O)c2ccccc2)cc1,·,26%,27%,8%,·,?
CCc1ccc(/C=c2\s/c(=C\C(=O)C(C)(C)C)[nH]c2=O)cc1,-2%,12%,-4%,-13%,10%,?
CCOC(=O)CC(NC(=O)CCc1c(C)nc2c(-c3ccccc3)c(C)nn2c1C)c1ccc(C)cc1 (stereo not drawn),·,·,·,·,-68%,-5%
CC1CN(C(=O)c2ccncc2)CC(C)O1 (stereo not drawn),0%,?,-5%,-4%,2%,2%
Cc1nc2c(-c3ccc(Cl)cc3)cnn2c(N)c1-c1ccc(F)cc1,·,15%,?,6.5µM*,·,1.7µM*
Cc1cc(C2=NNC(=NC3CC3)SC2)c(C)n1-c1ccccc1F,11µM*,-24%,-37%,-11%,-93%,0.21µM*
Cc1noc(C)c1C(=O)Nc1nc2ccc(S(C)(=O)=O)cc2s1,·,?,?,?,·,1.1µM*
Cc1ccc(C)c(S(=O)(=O)N2CCN(C(=O)c3n[nH]c(=O)c4ccccc34)CC2)c1,·,2%,-3%,-1%,·,·
Cc1ccc(-c2cc(C(=O)NCCCn3ccnc3)c3cc(Br)ccc3n2)o1,-1%,-1%,-2%,2%,-6%,15µM*
NS(=O)(=O)c1ccc(N/N=C/C=C/c2ccccc2[N+](=O)[O-])cc1,·,?,?,?,·,17µM*
O=c1/c(=C/c2ccco2)sc2nc(-c3ccccc3Br)nn12,-12%,9%,5%,4%,-4%,6.7µM*
O=C(O)Cn1c(O)c(C=Nc2ccccc2)sc1=S,-2%,-5%,4%,-2%,-13%,?
COc1cccc(/C=N/NC(=O)C(=O)N/N=C/c2cccc(OC)c2O)c1O,-2%,-34%,-23%,2%,-36%,0%
O=[N+]([O-])c1ccccc1-c1ccc(C(=S)N2CCCCC2)o1,·,2µM*,3.2µM*,?,·,8.5µM*
CCCCCc1nnc(NC(=O)C2=COCCO2)s1,·,2.8µM*,2.2µM*,?,·,19µM*
CCS(=O)(=O)N1CCc2cc(C(=O)Nc3cc(C(F)(F)F)ccc3Cl)ccc21,·,·,·,·,·,-13%
CCCCN(CC)CCNc1ncnc2onc(-c3ccc(Cl)cc3)c12,·,·,·,·,-4%,2%
CC(=O)Cc1nsc(NC(=O)c2ccc(-c3ccc(Cl)cc3Cl)o2)n1,-4%,3%,3%,-3%,-2%,6.7µM*
COC(=O)CSc1nc2sc3c(c2c(=O)n1Cc1ccccc1)CCC(C(C)(C)C)C3 (stereo not drawn),·,·,·,·,-9%,-1%
CCc1ccc(OCC(=O)N/N=C2\CC(=O)c3ccccc32)cc1,-2%,14%,13%,-2%,-4%,12µM*
O=C1c2cccc3cccc(c23)C(=O)N1OS(=O)(=O)c1ccccc1,-2%,1%,-3%,11%,4%,19µM*
O=C(Nc1ccc(-c2nc3ccccc3o2)cc1)C1CCCO1 (stereo not drawn),-24%,0.32µM*,0.45µM*,?,7.9µM*,1.3µM*
COc1cccc(-c2cc(C(=O)O)no2)c1,16%,-1%,-2%,-2%,-2%,?
